The list is not random: actives were taken first. Their share in the collection is about 0.81%.
NR2F2 inh = NR2F2 (human) inhibition, primary screen; AID 686940; inhibition, % at 8.6 µM; HEK293T NGFI-A luciferase reporter, luminescence; actives 0.7% (n = 370,000);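 active = inhibition above a per-plate cutoff, mean inhibition of test wells between control levels plus 3 SD, cut at about 38% in these data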;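 also: cells cotransfected with COUP-TFII expression vector driving the NGFI-A reporter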
NCOA3 inh = inhibitors of human steroid receptor coactivator 3 (SRC3). Q9Y6Q9. AID 588352. inhibition, % at 3.6 µM. actives 0.17% (n = 360,000). HEK293 GAL4-SRC3 luciferase reporter, luminescence;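 active = inhibition above a per-campaign cutoff, the mean of all compounds plus 3 SD, cut at about 60% in these data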;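 also: higher means less SRC3-driven luciferase light from the GAL4 reporter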
NR5A2 inv ag = inverse agonists of human LRH-1 (NR5A2). O00482. HEK293T StAR-luciferase reporter, LRH-1 transfected, 24 h. inhibition, % at 3.6 µM. actives 0.13% (n = 360,000). AID 602396;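 active = inhibition above the mean inhibition of all tested compounds plus 3 SD, cut at about 73% in these data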
NCOA2 inhibitor = inhibits human steroid receptor coactivator 2; actives 0.17% (n = 370,000); AID 651957; Q15596; HEK293 GAL4-SRC2 luciferase reporter, luminescence; inhibition, % at 9 µM;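 active = inhibition above the mean inhibition of all tested compounds plus 3 SD, set per campaign, cut at about 52% in these data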
NCOA1 inh = inhibitors of human steroid receptor coactivator 1 (SRC1) | HEK293 GAL4-SRC1 luciferase reporter, luminescence | Q15788 | actives 0.12% (n = 360,000) | inhibition, % at 3.6 µM;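 active = inhibition above the campaign mean plus 3 SD, with each screening campaign given its own cutoff, cut at about 60% in these data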
VP16 Luc counter = VP16 inhibition counter-screen for COUP-TFII | AID 687007 | HEK293 Gal4-VP16 luciferase reporter, luminescence | shares compounds with NR2F2 inh | actives 25% (n = 2,500) | inhibition, % at 8.5 µM; in the data active = inhibition above about 13%
NR2F2 inh conf = confirmation of human COUP-TFII (NR2F2) inhibitors. shares compounds with NR2F2 inh. HEK293 NGFI-A luciferase reporter, luminescence. AID 687008. inhibition, % at 8.5 µM. actives 45% (n = 2,500);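 active = mean inhibition over three repeats above a set limit taken from the earlier primary screen, cut at about 38% in these data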
Each line names hits and unclear results; the compound was inactive in the other large screens (follow-up assays come after a bar, where shown).

S=C(Nc1ccc(Nc2ccccc2)cc1)Nc1ccccn1	NR2F2 inh 39 | VP16 Luc counter inactive | NR2F2 inh conf inactive
COc1ccc(S(=O)(=O)N/N=C\c2ccc3c(c2)OCO3)c(OC)c1	NR2F2 inh 48 | VP16 Luc counter inactive | NR2F2 inh conf inactive
COC(=O)CN1CCN(C(=O)c2csc(-c3ccccc3)n2)CC1	none (no result: NCOA3 inh, NR5A2 inv ag, NCOA1 inh)
O=C(NC1CCCCN(Cc2cccc(Cl)c2)C1=O)c1cccc2nsnc12 (centres undefined)	none (no result: NCOA3 inh, NR5A2 inv ag, NCOA1 inh)
O=C(c1ccc(Oc2ccc([N+](=O)[O-])cc2)cc1)N1CCCCCC1	NR2F2 inh 46.5 | VP16 Luc counter inactive | NR2F2 inh conf inactive
COc1ccc(-n2cc(-c3ccccc3)[n+]3c2CCCCC3)cc1	none
CCCOc1ncnc2c1[nH]c1ccccc12	NR2F2 inh 40 | VP16 Luc counter inactive | NR2F2 inh conf inactive
O=C1COc2ccc(S(=O)(=O)CCC(=O)N3CCN(c4cccc(Cl)c4)CC3)cc2N1	none
Cc1cc2c(NCc3ccccc3)ncnc2s1	NR2F2 inh 49 | VP16 Luc counter inactive | NR2F2 inh conf inactive
COC(=O)[C@]12C[C@H](CC(=O)NCC3CCCCC3)C(=O)N(CCC3=CCCCC3)C1=C[C@H](C1CCCC1)O[C@@H]2C	none (no result: NCOA3 inh, NR5A2 inv ag, NCOA1 inh)
Cc1cc(NS(=O)(=O)c2ccc(NC(=O)CSc3nnc(-c4ccccn4)n3-c3ccccc3)cc2)nc(C)n1	none (no result: NCOA3 inh, NR5A2 inv ag, NCOA1 inh)
CCCC(=O)N1CCC[C@]2(CC[C@@H](CCC(=O)OCC)O2)C1	none (no result: NCOA3 inh, NR5A2 inv ag, NCOA1 inh)
Fc1ccc(-c2cc(-c3nnc4sc(Cc5cccs5)nn34)[nH]n2)cc1	none (no result: NCOA3 inh, NR5A2 inv ag, NCOA1 inh)
COc1ccc2c(c1)CCCN2C(=O)C1CCCN(S(=O)(=O)c2ccc(C(C)(C)C)cc2)C1 (centres undefined)	NR2F2 inh 48 (no result: NCOA3 inh, NR5A2 inv ag, NCOA1 inh) | VP16 Luc counter inactive | NR2F2 inh conf inactive
Cc1cc(N2CCN(C(=O)Oc3ccc([N+](=O)[O-])cc3)CC2)c2ccccc2n1	NR2F2 inh 43 (no result: NCOA3 inh, NCOA1 inh) | VP16 Luc counter inactive | NR2F2 inh conf inactive
CC1(C)N=C(N)N=C(N)N1c1ccc(Oc2ccc(Cl)cc2)c(Cl)c1	NR2F2 inh 69 | VP16 Luc counter 16 | NR2F2 inh conf 65
CCCCOC(=O)c1[nH]c2c(c1C)C(=O)CC(c1cc(OC)c(OC)c(OC)c1)C2 (centres undefined)	NR2F2 inh 71.4 | VP16 Luc counter inactive | NR2F2 inh conf 62.9
CCN(CC)C(=O)[C@H]1C[C@@H]2[C@H](C[C@@H](c3ccccc3)[C@H]1C)N(c1ccc(F)cc1)C(=O)N2C/C=C(\C)CCC=C(C)C	none (no result: NCOA3 inh, NR5A2 inv ag, NCOA1 inh)
CN(Cc1ccccc1)C(=O)c1ccc(NC(=O)Cc2ccc(NC(=O)C3CCCN(C(=O)C4CCC4)C3)cc2)cc1 (centres undefined)	none
CC1CCC(C(C)C)C(OC(=O)Cn2c(-c3ccccc3)[n+](C)c3ccccc32)C1 (centres undefined)	NR2F2 inh 57, NCOA3 inh 79, NR5A2 inv ag 75 | VP16 Luc counter 14 | NR2F2 inh conf 38
CCCc1nc2c(=O)n(C)c(=O)nc-2n(C)n1	NR2F2 inh 67.8, NCOA3 inh 90.0, NR5A2 inv ag 88.8, NCOA2 inhibitor 66.5, NCOA1 inh 86.6 | VP16 Luc counter 37.4 | NR2F2 inh conf 60.4
C=CCCC1CN(Cc2ccc(OC)cc2)S(=O)(=O)c2c(Oc3ccc(OC)cc3)cccc2O1 (centres undefined)	none (no result: NCOA3 inh, NR5A2 inv ag, NCOA1 inh)
COc1ccc(C(=O)NC2CCCc3c2cnn3-c2ccccc2F)cc1OC (centres undefined)	NR2F2 inh 50 | VP16 Luc counter inactive | NR2F2 inh conf 49
CCOc1cc(C(=S)N2CCOCC2)ccc1OS(=O)(=O)c1ccc(OC)cc1	none
CCC(=O)c1ccc(OCC(O)Cn2c(C)nc3ccccc32)cc1 (centres undefined)	NR2F2 inh 59 | VP16 Luc counter inactive | NR2F2 inh conf inactive
CC[n+]1c(/C=C2\Sc3ccccc3N2C)ccc2cccc(C)c21	NR2F2 inh 80, NR5A2 inv ag 84 | VP16 Luc counter 14 | NR2F2 inh conf 78
C=CCN1C(=O)[C@@H](CC(=O)NCCCOC)[C@]2(C(=O)OCC)CCCCC/C=C/12	none (no result: NCOA3 inh, NR5A2 inv ag, NCOA1 inh)
CNc1nc(N)c([N+](=O)[O-])c(Nc2cccc(Br)c2)n1	none (no result: NCOA3 inh, NR5A2 inv ag, NCOA2 inhibitor, NCOA1 inh)
O=C(c1ccc(Cl)cc1)N1CCN(c2ccnc3cc(Cl)ccc23)CC1	none
COc1ccc(CNc2ncnc3sccc23)cc1OC	NR2F2 inh 48 | VP16 Luc counter inactive | NR2F2 inh conf inactive
c1ccc(CNc2ncnc3scc(-c4cccs4)c23)nc1	NR2F2 inh 59.9 | VP16 Luc counter inactive | NR2F2 inh conf inactive
CSc1nc2nc3c(cc2c(=O)n1-c1ccccc1C)CCCC3	NR2F2 inh 42 | VP16 Luc counter inactive | NR2F2 inh conf inactive
CC(=O)c1ccc(N2CCN(C(=S)Nc3ccc(Oc4ccccc4)cc3)CC2)cc1	NR2F2 inh 69 | VP16 Luc counter inactive | NR2F2 inh conf 56
O=C(N/N=C/c1ccc(OC(F)F)cc1OC(F)F)c1ccc(Br)cc1	none
CN1C(=O)C2(C(C#N)=C(N)N(c3cc(Cl)cc(Cl)c3)C3=C2C(=O)CCC3)c2ccccc21 (centres undefined)	NR2F2 inh 42.7 | VP16 Luc counter inactive | NR2F2 inh conf inactive
CCOC(=O)[C@@]12CCCC3=C1N(CCC3)C(=O)[C@H]2CC(=O)NCC12CC3CC(CC(C3)C1)C2	none (no result: NCOA3 inh, NR5A2 inv ag, NCOA1 inh)
OCCCNc1ncnc2[nH]ncc12	none
CC(C)(C)c1ccc(C(=O)Nc2cccc3c(=O)[nH][nH]c(=O)c23)cc1	NR2F2 inh 48 | VP16 Luc counter inactive | NR2F2 inh conf 54
O=C(Nc1ccc(Oc2ccccc2)cc1)C1CCCN1S(=O)(=O)c1cccc2cccnc12 (centres undefined)	NR2F2 inh 41.8 (no result: NCOA3 inh, NR5A2 inv ag, NCOA1 inh) | VP16 Luc counter inactive | NR2F2 inh conf inactive
COc1ccccc1NS(=O)(=O)c1cc(C(=O)NC2CCN(Cc3ccccc3)CC2)ccc1C	NR2F2 inh 67.6 (no result: NCOA3 inh, NR5A2 inv ag, NCOA1 inh) | VP16 Luc counter inactive | NR2F2 inh conf 45.4
Cc1c(C)n(CCc2ccccc2)c2ncnc(NCCCO)c12	none
C[n+]1cc2c3c(ccc2c2ccc4cc5c(cc4c21)OCO5)OCO3	NR2F2 inh 106, NCOA2 inhibitor 87 (no result: NCOA3 inh, NR5A2 inv ag, NCOA1 inh) | VP16 Luc counter 95 | NR2F2 inh conf 107
CCN(C(=O)c1cnc(N2CCN(c3ncccn3)CC2)c2ccccc12)c1cccc(Cl)c1	NR2F2 inh 50 | VP16 Luc counter inactive | NR2F2 inh conf inactive
CN1C(=O)C2(C(C#N)=C(N)N(c3cc(Cl)cc(Cl)c3)C3=C2C(=O)CC(C)(C)C3)c2ccccc21 (centres undefined)	NR2F2 inh 44 | VP16 Luc counter inactive | NR2F2 inh conf inactive
CC(=O)OC[C@]1(OC(C)=O)C[C@@]23CC[C@H]4[C@@](C)(CCC[C@@]4(C)C(=O)O)[C@@H]2CC[C@@H]1C3	none
COc1ccc(CCNC(=S)c2ccccc2)cc1OC	NR2F2 inh 38 | VP16 Luc counter inactive | NR2F2 inh conf inactive
COc1ccccc1N1CCN(C(=O)c2cc3c(C)nc4ccccc4c3o2)CC1	NR2F2 inh 41.8 | VP16 Luc counter inactive | NR2F2 inh conf inactive
Nc1[nH]c(C(=O)c2ccccc2)c(-c2ccccn2)c1C(=O)c1c[nH]c2ccccc12	none (no result: NCOA3 inh, NR5A2 inv ag, NCOA1 inh)
CCOC(=O)c1ccc(NC(=O)CN2CCc3ccccc3C2)cc1	none
